Experimental data as given in PubChem BioAssay (NCATS).
Results filed as inconclusive are left out. A number with no mark means an inactive call. Active and inactive are the calls of the source. Calls come from the whole dose curve; as a rule, active = well fitted cell-killing curve with a large enough effect; inconclusive = small, poorly fitted or top-dose-only effect, or effect the other way; inactive = no such curve, though single readings can be large or run the other way.

test: Viability qHTS for spleen associated tyrosine kinase inhibitor (SYKi) drug resistant MV4-11 cells (AID 1963824); conditions: SYKi-resistant MV4-11 viability, CellTiter-Glo, 72 h; series mostly up to 45 µM; viability, % of control: at the top concentration; note: nearly all actives have a fitted effect of over 35% in size
Outline: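 SYK-inhibitor-resistant MV4-11 AML cells were seeded at 500 per well onto compound and cultured 72 hours (37 °C, 5% CO2). CellTiter-Glo was then added, and after 10 min at room temperature, luminescence gave viability.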
Potency is the fitted concentration of half-maximal effect.

| SMILES | Potency | viability, % of control |
| --- | --- | --- |
| CN(C)C(=O)COC(=O)c1cc(-c2ccc(C3CCNCC3)cc2)c2ccc(-c3ccc(C(F)(F)F)cc3)cc2c1 | 5.17 µM (active) |  |
| CS(=O)(=O)Nc1ccc2oc3c(OC(F)F)ccc(C(=O)Nc4c(Cl)cncc4Cl)c3c2c1 | 23.1 µM (active) |  |
| COC(=O)[C@@]1(O)C=CC[C@@H]2[C@@]3(C)C[C@@H](c4ccoc4)OC(=O)[C@H]3CC[C@]21C |  | 78.3% |
| COc1cc2c(cc1O)C1(OC)Cc3ccc4c(c3C1N(C)CC2)OCO4 (stereo not given) | 5.08 µM (active) |  |
| Cc1nc(C)c(CN2CCN(C(c3ccc(F)cc3)c3ccc(F)cc3)CC2)nc1C | 14.8 µM (active) |  |
| CC(=O)O[C@@H]1CC(C)=C2[C@H]1[C@H](C)CC[C@H]2/C=C(\C)C(=O)O | 16.4 µM (active) |  |
| Nc1nc2c(c(=O)[nH]1)C[C@@H](CCc1ccc(C(=O)N[C@@H](CCC(=O)O)C(=O)O)cc1)CN2 | 0.0092 µM (active) |  |
| COc1cc(/C=C2\CC[C@H]3COC[C@@H](c4cc(F)c(F)c(F)c4)N3C2=O)ccc1-n1cnc(C)c1 | 13 µM (active) |  |
| CC[C@H]1OC(=O)[C@](C)(F)C(=O)[C@H](C)[C@@H](O[C@@H]2O[C@H](C)C[C@H](N(C)C)[C@H]2O)[C@](C)(OC)C[C@@H](C)C(=O)[C@@H](C)[C@H]2N(CCCCn3cc(-c4cccc(N)c4)nn3)C(=O)O[C@]12C | 10.3 µM (active) |  |
| c1cc(NC2CCNCC2)nc(-c2cnc3ccccn23)c1 | 0.0206 µM (active) |  |
| CC1(CO)CCCC2(C)C3COC(=O)C3=CC(O)C12 (stereo not given) |  | 81.4% |
| CC(C)CCCCC(=O)N[C@@H](CO)C(=O)N[C@@H](CC(C)C)C(=O)[C@@]1(CO)CO1 | 7.31 µM (active) |  |
| COC(=O)C1=COC(O[C@@H]2O[C@H](CO)[C@@H](O)[C@H](O)[C@H]2O)[C@H]2[C@@H]1[C@H](OC(=O)CCc1ccc(O)cc1)C[C@]2(C)O (stereo not given in full) |  | 96% [at 17.3 µM] |
| C=C(C)C1Cc2cc(C(=O)OC3OC(CO)C(O)C(O)C3O)ccc2O1 (stereo not given) |  | 77.5% |
| C=CCCN1CCC2(CC1)CN(C(=O)c1c(F)cccc1F)c1ccc(Cl)cc12 | 10.3 µM (active) |  |
| C[C@H]1CC(=O)Nc2cccc(-c3cnn(C(C)(C)C)c3)c2N1 |  | 69.2% |
| COc1cc(C)c(C(=O)O[C@H]2[C@@H](O)[C@H](n3ccc(=O)[nH]c3=O)O[C@@H]2CO)c(OC)c1 |  | 92.3% [at 17.3 µM] |
| CC[C@]1(O)CC2CN(CCc3c([nH]c4ccccc34)[C@@](C(=O)OC)(c3cc4c(cc3OC)N(C=O)[C@H]3[C@@](O)(C(=O)OC)[C@H](OC(C)=O)[C@]5(CC)C=CCN6CC[C@]43[C@@H]65)C2)C1 (stereo not given in full) | 0.0508 µM (active) |  |
| COc1cnc(-n2cnc(C)n2)c2[nH]cc(C(=O)C(=O)N3CCN(C(=O)c4ccccc4)CC3)c12 |  | 88.4% |
| CS(=O)(=O)c1ccc([C@H](CC2CCCC2)C(=O)Nc2nccs2)cc1 | 13 µM (active) |  |
| Cc1occc(=O)c1O[C@@H]1O[C@H](CO[C@@H]2OC[C@](O)(CO)[C@H]2O)[C@@H](O)[C@H](O)[C@H]1O |  | 138% [at 17.3 µM] |
| C[C@@H]1CCCN1CCc1cc2cc(-c3ccc(C#N)cc3)ccc2o1 | 20.6 µM (active) |  |
| O=c1[nH]c2ccccc2n1CCN1CCN(c2cccc(C(F)(F)F)c2)CC1 | 23.1 µM (active) |  |
| CC1OC(OC2C(O)COC(O[C@@H]3[C@@H](O)[C@@H](O)[C@H](OC4C(OC(=O)[C@]56CCC(C)(C)CC5C5=CCC7[C@@]8(C)C[C@H](O)[C@H](OC9OC(CO)C(O)C(O)C9O)[C@@](C)(CO)C8[C@H](O)C[C@@]7(C)[C@]5(C)CC6)OCC(O)C4O)O[C@H]3C)C2O)C(O)C(O)C1O (stereo not given in full) | 1.23 µM (active) |  |
| C=C1C(=O)O[C@@H]2[C@H]1CCC(C)=C1CCC(=O)O[C@]12C | 2.59 µM (active) |  |
| C/C=C(\C)C(=O)O[C@H]1C=CC(=O)O[C@H]1/C=C/[C@@H](O)[C@H](C)O | 3.66 µM (active) |  |
| CC1=C[C@@H]2[C@H]3[C@@H]4O[C@@](C)(CC[C@H]4O)[C@H]3CC(=O)[C@]23C(=O)N[C@@H](CC(C)C)[C@@H]3[C@@H]1C | 8.05 µM (active) |  |
| CC(C)n1cnc2c(Nc3cccc(Cl)c3)nc(NCCO)nc21 | 1.84 µM (active) |  |
| O=C(O)CCc1cccc(O)c1O[C@@H]1O[C@H](CO)[C@@H](O)[C@H](O)[C@H]1O |  | 75.2% |
| CCN(Cc1cc(Nc2nc(C)cn3c(-c4cn[nH]c4)cnc23)sn1)C(C)(C)CO | 0.0082 µM (active) |  |
